Laboratory results from PubChem BioAssay (EPA / NIEHS).
The source made the active and inactive calls. The calls were made as follows: active = hit-call score of the fitted dose curve at least 0.9, where 1 is the maximum; inactive = score below 0.9.

What was measured:
[1] = read-out: Interleukin-8 (IL8), CXCL8 (gene 3576); assay: BSK_CASM3C_IL8: BioMAP Diversity Plus: CASM3C Assay for Interleukin-8 (IL8) Biomarker Activity (AID 2283042); conditions: primary human coronary artery smooth muscle cells; actives raise or lower the signal;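 also: IL-8 protein level quantified by ELISA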
[2] = read-out: Human Leukocyte Antigen - DR isotype (HLADR), HLA-DRA (gene 3122); assay: BSK_CASM3C_HLADR: BioMAP Diversity Plus: CASM3C Assay for Human Leukocyte Antigen - DR isotype (HLADR) Biomarker Activity (AID 2283043); conditions: primary human coronary artery smooth muscle cells; actives raise or lower the signal;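 also: cell-surface HLA-DR protein level quantified by ELISA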
[3] = read-out: Macrophage colony-stimulating factor (MCSF), CSF1 (gene 1435); assay: BSK_CASM3C_MCSF: BioMAP Diversity Plus: CASM3C Assay for Macrophage colony-stimulating factor (MCSF) Biomarker Activity (AID 2283044); conditions: primary human coronary artery smooth muscle cells; actives raise or lower the signal;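 also: M-CSF protein amount quantified by ELISA after 24 h exposure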
[4] = read-out: Low-density lipoprotein receptor (LDLR), LDLR (gene 3949); assay: BSK_CASM3C_LDLR: BioMAP Diversity Plus: CASM3C Assay for Low-density lipoprotein receptor (LDLR) Biomarker Activity (AID 2283045); conditions: primary human coronary artery smooth muscle cells; actives raise or lower the signal;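 also: LDLR protein level on the cell surface quantified by ELISA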
[5] = read-out: Monocyte Chemoattractant Protein-1 (MCP1), CCL2 (gene 6347); assay: BSK_CASM3C_MCP1: BioMAP Diversity Plus: CASM3C Assay for Monocyte Chemoattractant Protein-1 (MCP1) Biomarker Activity (AID 2283046); conditions: primary human coronary artery smooth muscle cells; actives raise or lower the signal;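 also: MCP-1 level quantified by ELISA 24 h after dosing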
[6] = BSK_CASM3C_Proliferation: Cell Proliferation Assessment in the BioMAP Diversity Plus: CASM3C Assay (AID 2283047); conditions: primary human coronary artery smooth muscle cells;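 also: sulforhodamine B total protein stain as relative cell number at 560 nm; sub-confluent cells exposed 48 h before staining; fitted both ways against DMSO so gain or loss of cell number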
[7] = read-out: Monokine induced gamma interferon (MIG), CXCL9 (gene 4283); assay: BSK_CASM3C_MIG: BioMAP Diversity Plus: CASM3C Assay for Monokine induced gamma interferon (MIG) Biomarker Activity (AID 2283048); conditions: primary human coronary artery smooth muscle cells; actives raise or lower the signal;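 also: MIG protein level measured by ELISA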
[8] = read-out: serum amyloid A (SAA), SAA1 (gene 6288); assay: BSK_CASM3C_SAA: BioMAP Diversity Plus: CASM3C Assay for serum amyloid A (SAA) Biomarker Activity (AID 2283049); conditions: primary human coronary artery smooth muscle cells; actives raise or lower the signal;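 also: SAA protein level quantified by ELISA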
[9] = BSK_CASM3C_SRB: Viability Assessment in the BioMAP Diversity Plus: CASM3C Assay (AID 2283050); conditions: primary human coronary artery smooth muscle cells;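 also: cells exposed to compound for 24 h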
[10] = read-out: Thrombomodulin, THBD (gene 7056); assay: BSK_CASM3C_Thrombomodulin: BioMAP Diversity Plus: CASM3C Assay for Thrombomodulin Biomarker Activity (AID 2283051); conditions: primary human coronary artery smooth muscle cells; actives raise or lower the signal;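 also: thrombomodulin protein level measured by ELISA 24 h after dosing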
[11] = read-out: Tissue Factor, F3 (gene 2152); assay: BSK_CASM3C_TissueFactor: BioMAP Diversity Plus: CASM3C Assay for Tissue Factor Biomarker Activity (AID 2283052); conditions: primary human coronary artery smooth muscle cells; actives raise or lower the signal;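 also: cell surface tissue factor protein level read by ELISA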
[12] = read-out: Interferon-gamma inducible Protein 10 (IP10), CXCL10 (gene 3627); assay: BSK_hDFCGF_IP10: BioMAP Diversity Plus: hDFCGF Assay for Interferon-gamma inducible Protein 10 (IP10) Biomarker Activity (AID 2283053); conditions: primary human foreskin fibroblasts; actives raise or lower the signal
In short: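 Primary human foreskin fibroblasts exposed to chemicals for 24 h. IP-10 measured by ELISA; changes fitted bidirectionally against DMSO baseline.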

[13] = read-out: Urokinase-type plasminogen activator receptor (uPAR), PLAUR (gene 5329); assay: BSK_CASM3C_uPAR: BioMAP Diversity Plus: CASM3C Assay for Urokinase-type plasminogen activator receptor (uPAR) Biomarker Activity (AID 2283054); conditions: primary human coronary artery smooth muscle cells; actives raise or lower the signal;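 also: cell-surface uPAR protein level quantified by ELISA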
[14] = read-out: Vascular cell adhesion molecule 1 (VCAM1), VCAM1 (gene 7412); assay: BSK_CASM3C_VCAM1: BioMAP Diversity Plus: CASM3C Assay for Vascular cell adhesion molecule 1 (VCAM1) Biomarker Activity (AID 2283055); conditions: primary human coronary artery smooth muscle cells; actives raise or lower the signal;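 also: VCAM-1 protein level quantified by ELISA on the cells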
[15] = read-out: Epidermal growth factor receptor (EGFR), EGFR (gene 1956); assay: BSK_hDFCGF_EGFR: BioMAP Diversity Plus: hDFCGF Assay for Epidermal growth factor receptor (EGFR) Biomarker Activity (AID 2283057); conditions: primary human foreskin fibroblasts; actives raise or lower the signal
In short: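 Primary human foreskin fibroblasts (hDFCGF system), sampled 24 h after dosing; EGFR quantified by ELISA. Bidirectional fit relative to DMSO baseline; SRB total-protein staining in parallel cultures for cytotoxicity.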

[16] = read-out: Interleukin-8 (IL8), CXCL8 (gene 3576); assay: BSK_hDFCGF_IL8: BioMAP Diversity Plus: hDFCGF Assay for Interleukin-8 (IL8) Biomarker Activity (AID 2283058); conditions: primary human foreskin fibroblasts; actives raise or lower the signal
In short: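 IL-8 levels from compound-treated primary human fibroblasts were read by ELISA at 24 h, with DMSO serving as baseline for bidirectional fitting.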

[17] = BSK_hDFCGF_Proliferation: Cell Proliferation Assessment in the BioMAP Diversity Plus: hDFCGF Assay (AID 2283059); conditions: primary human foreskin fibroblasts;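 also: curves fitted for both rise and fall of signal versus DMSO baseline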
In short: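 Steps: dose primary human dermal fibroblasts (foreskin); […] fix in 10% TCA; stain with 0.1% SRB; read 560 nm; fit gain or loss of signal against DMSO.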

[18] = read-out: Macrophage colony-stimulating factor (MCSF), CSF1 (gene 1435); assay: BSK_hDFCGF_MCSF: BioMAP Diversity Plus: hDFCGF Assay for Macrophage colony-stimulating factor (MCSF) Biomarker Activity (AID 2283060); conditions: primary human foreskin fibroblasts; actives raise or lower the signal
In short: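 M-CSF levels, determined by ELISA, are taken at 24 h after dosing human skin fibroblasts. Responses in either direction are fitted with DMSO serving as the baseline.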

[19] = read-out: Collagen III, COL3A1 (gene 1281); assay: BSK_hDFCGF_CollagenIII: BioMAP Diversity Plus: hDFCGF Assay for Collagen III Biomarker Activity (AID 2283056); conditions: primary human foreskin fibroblasts; actives raise or lower the signal
In short: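 Cells: human foreskin fibroblasts, primary. Dosing followed by 24 h incubation, then ELISA for collagen III. Both increases and decreases scored relative to DMSO.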

Measured: AC50

CCCCCCCCCCCCc1ccccc1S(=O)(=O)O
active: [12] 10.6 µM | [14] 11.2 µM | [16] 13.5 µM | [17] 9.26 µM | [18] 11.4 µM
inactive: [1] | [2] | [3] | [4] | [5] | [6] | [7] | [8] | [9] | [10] | [11] | [13] | [15]

CCc1nn(C2CCCCC2)c2cc(C3(C#N)CCC(C(=O)O)CC3)ccc12 (stereo not drawn)
active: [2] 4.52 µM | [3] 0.657 µM | [4] 1.47 µM | [5] 7.23 µM | [6] 4.09 µM | [7] 13.1 µM | [12] 4.83 µM | [13] 1.03 µM | [14] 5.03 µM | [15] 1.26 µM | [17] 4.27 µM | [18] 5.16 µM
inactive: [1] | [8] | [9] | [10] | [11] | [16]

Cc1cc(CCN2CCN(c3nsc4ccccc34)CC2)cc2c1NC(=O)CC2(C)C
active: [1] 35.4 µM | [2] 28.5 µM | [3] 36.1 µM | [4] 33.4 µM | [5] 37.1 µM | [6] 29.8 µM | [7] 37.1 µM | [8] 31.5 µM | [9] 36.5 µM | [10] 33.9 µM | [11] 29.6 µM | [12] 11.5 µM | [13] 31.1 µM | [14] 29.4 µM | [18] 10.8 µM
inactive: [15]

Nc1cccc2c(N)cccc12
inactive: [1] | [2] | [3] | [4] | [5] | [6] | [7] | [8] | [9] | [10] | [11] | [13] | [14] | [19] | [15]
active: [12] 29.1 µM | [18] 12.9 µM

CC(C)(C)c1cc(C(C)(C)C)c(O)c(C(C)(C)C)c1
active: [4] 11.8 µM | [10] 6.88 µM | [12] 32.8 µM | [17] 10.8 µM | [18] 31.5 µM
inactive: [1] | [2] | [3] | [5] | [6] | [7] | [8] | [9] | [11] | [13] | [14] | [15]

CCCCC(CC)COC(=O)CCCCC(=O)OCc1ccccc1 (stereo not drawn)
inactive: [1] | [2] | [3] | [4] | [5] | [6] | [7] | [8] | [9] | [10] | [11] | [12] | [13] | [14] | [15] | [17] | [18]

OC1CCC(C2CCCCC2)CC1 (stereo not drawn)
inactive: [1] | [2] | [3] | [4] | [5] | [6] | [7] | [8] | [9] | [10] | [11] | [12] | [13] | [14] | [15] | [18]

CC(C)CCCCCCOC(=O)CCCCC(=O)OCCCCCCC(C)C
inactive: [1] | [2] | [3] | [4] | [5] | [6] | [7] | [8] | [9] | [10] | [11] | [12] | [13] | [14] | [15] | [18]

COCC(C)O (stereo not drawn)
inactive: [1] | [2] | [3] | [4] | [5] | [6] | [7] | [8] | [9] | [10] | [11] | [12] | [13] | [14] | [19] | [15] | [16] | [17] | [18]

CCCCCCCCCCCCCCCS(=O)(=O)Oc1ccccc1
inactive: [1] | [2] | [3] | [4] | [5] | [6] | [7] | [8] | [9] | [10] | [11] | [12] | [13] | [14] | [15] | [16] | [18]

CC(=O)CC(C)(C)O
inactive: [1] | [2] | [3] | [4] | [5] | [6] | [7] | [8] | [9] | [10] | [11] | [12] | [13] | [14] | [19] | [15] | [18]
